Results published in PubChem BioAssay AID1210 (NMMLSC, 2008).
Activity calls are given as the source filed them.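 How the source made its calls: active means blocks over 70% of labeled estradiol binding at 10 µM, or over a set limit at 100 nM; inactive means the rest.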

Molecular target: Estrogen receptor beta (Homo sapiens) (UniProt Q92731)
Test: displacement of fluorescent estrogen from ERbeta – cell-based, Cos7 ERbeta-GFP, flow cytometry, primary screen (AID 1210);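 further: 0% = DMSO vehicle wells and 100% = complete loss of labeled estradiol signal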
Conditions: fluorescent estrogen binding, stronger effect = higher value
[1] = ligand binding inhibition, at 0.1 µM

Sequence of Estrogen receptor beta (Homo sapiens) (Q92731 whole entry, looked up): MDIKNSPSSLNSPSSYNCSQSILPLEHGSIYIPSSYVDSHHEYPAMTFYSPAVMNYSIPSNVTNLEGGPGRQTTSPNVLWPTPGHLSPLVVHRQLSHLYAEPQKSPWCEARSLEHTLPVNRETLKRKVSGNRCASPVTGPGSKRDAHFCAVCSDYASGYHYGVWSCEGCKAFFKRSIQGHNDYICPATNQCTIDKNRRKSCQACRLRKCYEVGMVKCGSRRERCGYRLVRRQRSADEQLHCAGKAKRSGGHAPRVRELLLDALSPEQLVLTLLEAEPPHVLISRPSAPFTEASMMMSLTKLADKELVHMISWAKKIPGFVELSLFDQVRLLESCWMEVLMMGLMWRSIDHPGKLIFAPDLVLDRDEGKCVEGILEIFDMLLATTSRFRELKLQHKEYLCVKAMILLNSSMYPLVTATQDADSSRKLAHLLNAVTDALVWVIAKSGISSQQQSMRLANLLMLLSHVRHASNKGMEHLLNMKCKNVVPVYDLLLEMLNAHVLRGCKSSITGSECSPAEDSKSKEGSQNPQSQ

Question: For `CCc1ccc(Nc2cc(C(=O)NCCCN3CCOCC3)c3ccccc3n2)cc1`, which inhibition (at 10 µM) is on record?
Answer: The inhibition was 38% (inactive).

Question: And the inhibition [1]?
Answer: Its inhibition is 12%.

Question: For `CC(=O)c1ccc(NC(=S)N2CCC(O)CC2)cc1`, which inhibition (at 10 µM) is on record?
Answer: The inhibition was 41% (inactive).

Question: And the inhibition [1]?
Answer: Its inhibition is 23%.

Question: What does the source list for `CC(=O)c1cccc(NC(=O)Cc2cccs2)c1`?
Answer: inhibition (at 10 µM): 11% (inactive); inhibition [1]: 23%

Question: For `O=c1cc(O)c2sc(Nc3ccc(F)cc3)nc2[nH]1`, which inhibition (at 10 µM) is on record?
Answer: The inhibition was 8% (inactive).

Question: And the inhibition [1]?
Answer: The inhibition was 9%.

Question: Which results are given for `Cc1cccc(N2CSC3=C(C#N)C(c4ccc(C)o4)CC(=O)N3C2)c1` (stereo not given)?
Answer: inhibition (at 10 µM): 35% (inactive); inhibition [1]: 21%

Question: What does the source list for `CCOc1ccc(CC2S/C(=N/c3ccccn3)NC2=O)cc1` (stereo not given)?
Answer: inhibition (at 10 µM): 16% (inactive); inhibition [1]: 15%

Question: `CC1CCCN(c2nc3c(c(=O)[nH]c(=O)n3C)n2Cc2ccccc2Cl)C1` (stereo not given) was tested. Which inhibition (at 10 µM) did it give?
Answer: The inhibition was 38% (inactive).

Question: And the inhibition [1]?
Answer: Its inhibition is 32%.

Question: How did the inhibition (at 10 µM) turn out when `CCCNCC1COc2ccccc2O1` (stereo not given) was run?
Answer: Its inhibition is 51% (inactive).

Question: And the inhibition [1]?
Answer: Its inhibition is 41%.

Question: For `C=CCn1c(COc2ccccc2F)nnc1SCC(=O)NC(=O)NCc1ccco1`, which inhibition (at 10 µM) is on record?
Answer: Its inhibition is 24% (inactive).

Question: What about the inhibition [1] of the same molecule?
Answer: The inhibition was 2%.

Question: For `CC(C)CC(=O)Nc1ccc(C(=O)COc2ccc(-c3nnco3)cc2)cc1`, which inhibition (at 10 µM) is on record?
Answer: Its inhibition is 44% (inactive).

Question: And the inhibition [1]?
Answer: Its inhibition is 49%.

Question: Which results are given for `Cc1ccc(S(=O)(=O)Cc2ccc(C(=O)N3CCc4ccccc4C3)o2)cc1`?
Answer: inhibition (at 10 µM): 43% (inactive); inhibition [1]: 10%

Question: What does the source list for `Nc1ccc2nc(-c3cccnc3)[nH]c2c1`?
Answer: inhibition (at 10 µM): 50% (inactive); inhibition [1]: 20%

Question: Which inhibition (at 10 µM) does the source give for `O=C1C2C3C=CC(C3)C2C(=O)N1c1cccc2cccnc12` (stereo not given) here?
Answer: Its inhibition is 55% (inactive).

Question: And the inhibition [1]?
Answer: Its inhibition is 51%.

Question: For `O=C(O)c1ccc2c(c1)[C@@H]1C=CC[C@@H]1[C@H](c1ccccn1)N2`, which inhibition (at 10 µM) is on record?
Answer: Its inhibition is 0% (inactive).

Question: What about the inhibition [1] of the same molecule?
Answer: Its inhibition is 25%.

Question: How did the inhibition (at 10 µM) turn out when `Cc1ccc(C(=O)ONc2ccc(N=NC(=O)c3ccccc3O)cc2)cc1` was run?
Answer: Its inhibition is 58% (inactive).

Question: And the inhibition [1]?
Answer: Its inhibition is 28%.
